Measured values as given in ChEMBL document CHEMBL4513216, “Probing the Open Global Health Chemical Diversity Library for Multistage-Active Starting Points for Next-Generation Antimalarials” (ACS Infect Dis, 2020).
The campaign covered roughly 69,000 compounds. About 8,600 (12%) showed an effect of 50% or more. The entries come from a sample that favours strong results as a whole.

test system: Plasmodium berghei; assay: Screen against P. berghei liver stage (PbLuc), transformed with Luciferase, at 10uM; type: functional, HepG2; conditions: tested at 10 uM

Compound	INHIBITION [%]
COc1cccc(CNCc2c(C)nc3sc(C)cn23)c1OC	66.4
CC(C(N)=O)N(C)Cc1ccccc1C(F)(F)F (configuration not stated)	56.8
CCn1ncc2c1C(COC)CN(Cc1ccc(OC)cc1)C2 (configuration not stated)	42.1
Cc1cc(C(=O)N2CCN(Cc3ccco3)C(CCO)C2)cc(=O)[nH]1 (configuration not stated)	52.1
CCN1CCCC1CNCc1cc2cc(OC)c(OC)cc2[nH]c1=O (configuration not stated)	18.3
O=C(C1CCOCC1)N1CC[C@H](O)[C@@H]1Cc1cccnc1	37.6
COc1c(CNCCc2c[nH]c3ccccc23)c(C(C)C)nn1C	22.5
CC1c2ccc(F)cc2CCN1C(=O)c1[nH]c(=O)[nH]c(=O)c1N (configuration not stated)	23.6
CS(=O)(=O)NCCCN1CCCC1c1cccc(Br)c1 (configuration not stated)	-5.25
Nc1nc(N)c2c(n1)OC1(CCCN(Cc3nccs3)CC1)C2 (configuration not stated)	10.25
Cc1nnc(N2CCc3cncnc3C2)c(C#N)c1C	-5.08
c1ccc(-c2cc(CN3C[C@H]4CC[C@@H](C3)N(CC3CCC3)C4)on2)cc1	86.8
CCN(c1ccsc1C(=O)N1CCC(C)CC1)S(=O)(=O)c1ccccc1	-8
Cc1c(C(=O)NCC(C)C)nnn1-c1cccc2c1CCN(C)C2	56.1
Cc1cccnc1NCCNC(=O)C1CCN(C(=O)N(C)C)CC1	50.2
CC(C)CNC(=O)c1ccc2nnc(C3CCN(S(C)(=O)=O)C3)n2c1 (configuration not stated)	40.9
COc1ccc(CN2CCCCC2Cn2nc(C)nc2C)cc1F (configuration not stated)	-37.7
COc1nc2ccn(CCc3cc(O)nc(C)n3)c(=O)c2cc1C#N	58.3
Cc1cncc(NC(=O)c2ccc(CN3CC[C@H](O)C3)cc2)c1	87.5
CN(C)C(=O)CN1CC[C@H]2CN(C3CCOCC3)C[C@@H]2C1=O	30.9
CC(NC(=O)Nc1ccc(N2CCCC2)nc1)c1nncn1C (configuration not stated)	9.54
O=C(c1cccc(Cn2ccnc2)c1)N1CCCC(n2ccnc2)C1 (configuration not stated)	22.3

Compound	INHIBITION [%]
Cc1cc(C(F)(F)F)c2c(C3CCN(S(=O)(=O)N(C)C)CC3)noc2n1	60.8
COCCSCC(=O)NCc1ccc(N(C)C)nc1	43.5
O=c1[nH]nc2nc(N3CCSCC3)ccn12	9.96
CCn1nccc1CN(C)C(=O)Cn1cc2c(n1)c(C)nn2CC	35
CCCC(O)CN1CC(C)(C)CN(C(=O)c2ccc(Cl)cc2)CC1=O (configuration not stated)	46.4
CC(C)N(CC(N)=O)C(=O)CCC(=O)c1ccc(F)cc1F	23.7
CCn1c(N)nc2cc(C(=O)NCCNc3ncccc3C)cnc21	-87.1
Cc1ccc2c(c1)c(CNC(=O)C1CC(=O)N(C3CC3)C1)nn2C (configuration not stated)	-6.34
CC(C)N1CCCC(C(=O)N(C)CCCc2cnn(C)c2)C1 (configuration not stated)	51
COC(=O)CC1CN(Cc2c(Cl)ccc3cccnc23)CCO1 (configuration not stated)	-14.2
CCC(=O)Nc1ncn(Cc2cccnc2)n1	61.2
O=C(Nc1cnccn1)[C@H]1CC[C@@H]2[C@@H](CCN2Cc2ccoc2)O1	8.52
Cc1ccccc1C(C(=O)N(C)CCc1cn[nH]c1)N(C)C (configuration not stated)	54.4
c1cnnc(N2CCCC(NCc3ccc(-n4ccnc4)cc3)C2)c1 (configuration not stated)	15.2
CC(C)CC(=O)N1C[C@H]2CCCN(S(=O)(=O)c3ccc(Cl)s3)[C@H]2C1	-29.9
COc1cc(C(=O)N2CCC(c3n[nH]c(C)n3)CC2)cc(OC)c1C	0.914
CC(C)(C)CC(=O)Nc1ccccc1SCC(N)=O	-53.6
Cc1ncsc1C(=O)NCCNC(=O)c1cccs1	10.2
CC1CCCN(c2ccc(C(N)=O)cc2NC(=O)CC2=CCNCC2)C1 (configuration not stated)	56.3
CN(CC(=O)N1CCCCC1c1nc(C(C)(C)C)cs1)C1CC1 (configuration not stated)	-19.9
CCN(CC)Cc1nc2c(o1)CN(S(=O)(=O)c1cccs1)C2	57.5
O=C(c1ccc(Cl)cc1)N1CCCn2nnc(Cn3cccn3)c2C1	10.8

Compound	INHIBITION [%]
Cc1cnn(CC2CCCN2C(=O)CCc2c(C)noc2C)c1 (configuration not stated)	17.3
CCc1ncc(C(=O)N2CCCN(C3CCCC3)CC2)cn1	43.6
CCn1c(C)nnc1CN(C)C1CCN(CCCSC)C1 (configuration not stated)	-69.3
CO[C@H]1CCN(C2CCOCC2)C[C@@H]1Cc1ccccc1	-8.51
Cc1ccc(N2CCC(NCc3cnc(C4CCC4)s3)CC2)nc1	34.7
Cc1ccc2nc(CN(C)Cc3[nH]nc4c3CCC4)[nH]c2c1C	-59.5
O=C(O)C(c1ccc(O)cc1)N1CCC(N2CCSCC2)CC1 (configuration not stated)	18.6
CCCn1nc2c(cc1=O)CN(Cc1nc(C)c3ccccc3n1)CC2	34.6
O[C@@H]1CC(CNCc2cccc(Cl)c2)(COc2cnccn2)C[C@@H]1O (some centres not stated)	-4.26
O=C(CCn1nc(C(=O)Nc2ccccc2)ccc1=O)Nc1nccs1	13.1
Cc1nc(COCc2cnc3n2CCN(C)C3C)cs1 (configuration not stated)	52.3
O=C(c1ccc2[nH]cnc2c1)N1CCCC1Cn1cccn1 (configuration not stated)	-0.514
COCCN1CCC12CCN(C(=O)c1ccsc1)CC2	-20.8
COCC1CN(S(=O)(=O)C2CC2)Cc2ncn(CC3CC3)c21 (configuration not stated)	51
CCn1ccnc1CN1CCCN(C(=O)c2cnc(C)cn2)CC1	-4.16
COCCN1CCC2(CCCN(C(=O)c3cncn3C)C2)CC1	49.7
Cc1nc(N[C@H]2COC[C@@H]2N2CCCCC2)c2c(C)nn(C)c2n1	24.8
Cc1nn(C)c2nc(N(Cc3ccncc3)CC3CCCO3)sc12 (configuration not stated)	-24
CN(Cc1ccc(-n2cccn2)cc1)CC1CCCN1c1cccnn1 (configuration not stated)	9.64
COc1ccc(Cl)cc1S(=O)(=O)N(C)CC(=O)Nc1cccnc1	33.4
Cc1nc(CN(C)S(=O)(=O)c2ccc(F)cc2Br)no1	18.9
O=C1Nc2ccccc2CNC12CCN(CC1CCNC1)CC2 (configuration not stated)	29.2

Compound	INHIBITION [%]
Cc1cnc(C2(C)CCN(Cc3cscn3)CC2)s1	-6.92
COCC(=O)N1CCCC(c2cc(C(F)F)n3ncnc3n2)C1 (configuration not stated)	59.3
O=c1c(Cc2ccc(Cl)cc2Cl)c(O)ccn1CC1CC1	86.6
CN(C)C(=O)c1cn[nH]c1C1CCCN1Cc1nccn1C (configuration not stated)	55.8
O=C(C1CCN(c2snc3ccccc23)CC1)N1CCCCCC1	36.2
CCO[C@@H]1CO[C@@]2(CCN(Cc3ccc4c(c3)OCO4)C2)C1	18.6
COc1nccnc1N1CCC2(CC1)C(=O)N(C)c1ccccc12	-55
O=C1CCC2(CCC(NCc3ccoc3)CC2)N1 (configuration not stated)	2.58
CC1CCCN(Cc2coc(-c3cccc(F)c3)n2)C1 (configuration not stated)	18.6
CCCc1nc(C)c(C(=O)NCCNc2ncccc2C#N)s1	-24.2
COCc1cncc2c1CCN(C(=O)c1cccc(C#N)c1)C2	14.9
CC(OCC1CC1)C(=O)NCCC(=O)Nc1ccccn1 (configuration not stated)	1.74
N#CCCSc1sc2c(O)cc(O)nc2c1C#N	38.2
CCc1nnc2n1CCN(C(=O)c1ccccc1OCC1CC1)C2	7.21
CN(Cc1ccccc1)C(=O)CN1CCCCC1Cn1cncn1 (configuration not stated)	25.6
CN(Cc1ccco1)c1ccc(C(=O)NCCCc2ccccn2)cn1	58.2
CCCn1cc(C(=O)N2CCOC(c3nc(-c4cccs4)no3)C2)cn1 (configuration not stated)	48.6
O=C(c1cccc(F)c1)N1CCC2(CC1)CN(c1ccccn1)CCO2	57.9
Cc1csc([C@@H]2C[C@@H]3CCN(C(=O)c4cccn4C)C[C@H]3O2)n1	50.7
Fc1ccc2[nH]c(C3CCCN3Cc3c[nH]cn3)nc2c1 (configuration not stated)	42.6
CCOc1ccccc1OC1CCN(C(=O)c2csnn2)CC1	15.3
CCc1csc(C2CCCN(C(=O)c3cc(Cl)c[nH]3)C2)n1 (configuration not stated)	11.9

Compound	INHIBITION [%]
Cc1ccccc1CN1CCN(C(=O)c2cnc(C3CC3)[nH]c2=O)CC1	27.5
CC(CN1CCOCC1)OC(=O)c1ccccc1I (configuration not stated)	38.9
CN(CCn1nc2ccccn2c1=O)CC(=O)N1CCCC1	18.2
O=C([C@@H]1C[C@@H]2CCN(c3cccc(F)c3)C[C@H]2O1)N1CCCC1	42.1
O=S(=O)(NCC1(c2cccs2)CCOCC1)c1cccnc1	-115
COc1cnc(C2(O)CCN(C(=O)c3scnc3C)CC2)c(OC)n1	36.7
O=C(C1CC1)N1C[C@@H](F)[C@@H](OCc2nc3ccccc3[nH]2)C1	7.85
CC(C)C1CC(=O)Nc2c1cnn2Cc1ccco1 (configuration not stated)	7.85
CCCc1nc(NCc2c(C)nn(CCC)c2C)c2cnn(C)c2n1	66.6
Cc1nccn1C1CCCN(C(=O)COCC2CC2)C1 (configuration not stated)	22.9
O=C(NCCc1coc(-c2ccccc2)n1)NC1CC1	44.1
CCCn1cc(CN2CCOCC2c2[nH]ncc2C)cn1 (configuration not stated)	6.2
CNc1ncccc1CN1CCN(c2cc(NC3CC3)nc(N)n2)CC1	5.11
COc1ccc(CNC(C)Cn2cccn2)c(OC)c1OC (configuration not stated)	25.1
O=C(COc1cccc(F)c1)N1C[C@@H](O)[C@H](N2CCCC2)C1	53.5
O=C(Nc1cnccn1)[C@@H]1COC[C@H]2CN(c3ncc(F)cn3)C[C@H]21	-22.7
Cc1ccoc1C(=O)N1CCc2ccc(=O)n(CCN(C)C)c2CC1	-16.2
COc1ccc(OC)c(C(=O)N(C)Cc2nnc3ccccn23)c1	-35.7
CCOCC1CN(Cc2ccc(OC)cc2)Cc2nn(C)cc21 (configuration not stated)	30.7
